This excerpt belongs to a sample that is enriched for hits.
PD-1 reversal = activators reversing PD-1 mediated T-cell inhibition, primary screen, luminescence, primary human CD4 T cells, PD-L1 beads. 29,000 tested, under 10 active. AID 2316, 2010. activation, % (concentration not given with the values). CellTiter-Glo 96 h; call rule not given here
U2OS ROS induce = ROS inducers in U2OS cancer cells, primary screen, cell-based, H2DCF-DA fluorescence. 46,000 compounds, 2% hits. ROS induction (% of piperlongumine), % at 10 µM. U2OS ROS induction; in the data active means ROS induction above about 79%, passing the limit was not always enough
NOMO-1 viab = NOMO-1 AML cell viability reduction, primary screen, STK33 inhibitor project, CellTiter-Glo luminescence; NOMO-1 AML viability, 72 h; inhibition, % (no concentration beside the values); 37,000 compounds, 7.5% hits; AID 2330, 2010; in the data active means inhibition above about 80%
Each line names hits and unclear results; the compound was inactive in the other large screens.

Cc1cc(Cl)ccc1OCC(=O)Nc1ccccc1-c1nc2ccccc2s1	none (no result: PD-1 reversal, U2OS ROS induce)
O=C(Nc1cc(C(F)(F)F)cc(C(F)(F)F)c1)C(=S)NCCNc1cccc2ccccc12	none
CC(=O)O[C@@H]1[C@@H](O)[C@@H](O)[C@H](Oc2c(-c3ccc(O)cc3)oc3cc(O[C@@H]4O[C@@H](C)[C@H](O)[C@@H](O)[C@H]4O)cc(O)c3c2=O)O[C@H]1C	none (no result: PD-1 reversal, NOMO-1 viab)
C[C@H]1CN([C@@H](C)CO)C(=O)c2cccc(NC(=O)Nc3ccc(F)cc3)c2O[C@@H]1CN(C)Cc1ccc(-c2ccccc2)cc1	none (no result: PD-1 reversal)
CC#CC(=O)Nc1ccc2ncnc(Nc3cccc(Br)c3)c2c1	NOMO-1 viab 95.9
CC(=O)n1c(C=NCc2ccccc2)c(O)c2ccccc21	none (no result: PD-1 reversal, NOMO-1 viab)
Cc1onc(-c2ccccc2)c1CNC(=O)C1CCC1	none (no result: PD-1 reversal, NOMO-1 viab)
C/C=C(/C)C(=O)O[C@H]1C=C(CO)C(=O)[C@H](OC(=O)/C(C)=C/CO)[C@H]1C(C)C	U2OS ROS induce 87, NOMO-1 viab 122
Cc1ccc(NC(=O)c2oc3ccccc3c2NC(=O)c2ccccc2)cc1	none (no result: PD-1 reversal, NOMO-1 viab)
CCOC(=O)c1cnc2ccc(OCC)cc2c1N(C)Cc1ccccc1	U2OS ROS induce 139, NOMO-1 viab 96
C[C@@H]1CN([C@H](C)CO)C(=O)c2cccc(NC(=O)C3CCOCC3)c2O[C@H]1CN(C)Cc1ccc(C(=O)Nc2ccccc2N)cc1	none
C[C@@H]1CN([C@H](C)CO)C(=O)c2cccc(NC(=O)c3nc4ccccc4s3)c2O[C@@H]1CN(C)CC1CCCCC1	none
CC(C)(C)c1ccc(CSCc2nc3ccccc3[nH]2)cc1	none (no result: PD-1 reversal, NOMO-1 viab)
Cc1cccc(NC(=O)C2Sc3nnc(-c4ccccc4)n3NC2c2ccccc2)c1 (centres undefined)	none
C[C@@H]1CN([C@H](C)CO)C(=O)c2cc(NC(=O)Nc3cccc4ccccc34)ccc2O[C@@H]1CN(C)C(=O)Nc1ccc(C(F)(F)F)cc1	none (no result: PD-1 reversal)
C[C@@H]1CN([C@H](C)CO)C(=O)c2cc(NC(=O)Nc3ccc(C(F)(F)F)cc3)ccc2O[C@@H]1CN(C)Cc1ccc(Oc2ccccc2)cc1	NOMO-1 viab inconclusive
CCOC(=O)c1ccc(NC(=O)Cn2c(=O)oc3ccccc32)cc1	none
C=C(C)[C@@H]1CC[C@]2(C(=O)O)CC[C@]3(C)[C@H](CCC4[C@@]5(C)CCC(=O)C(C)(C)C5C(O)C[C@]43C)C12 (some centres undefined)	NOMO-1 viab 104
Cc1ccc(Cn2nc(C)cc2C(=O)Sc2ccccc2)cc1	NOMO-1 viab 92.5
COc1ccc(S(=O)(=O)Nc2ccc3c(c2)CC(=O)N([C@@H](C)CO)C[C@H](C)[C@@H](CN(C)Cc2ccc(Oc4ccccc4)cc2)O3)cc1	none
CSC(SC)=C(C#N)C(=O)c1cccc(C(F)(F)F)c1	NOMO-1 viab 122.7
COc1ccc(C#Cc2ccc3c(c2)[C@]2(C(=O)N3)[C@H](C(=O)N3CCN(c4ncccn4)CC3)[C@H]3C(=O)O[C@H](c4ccccc4)[C@H](c4ccccc4)N3[C@@H]2c2ccccc2OCCO)cc1	none (no result: PD-1 reversal, NOMO-1 viab)
Nc1cccc(-c2cc3c(Oc4cccc(O)c4)ncnc3[nH]2)c1	NOMO-1 viab 91
Cc1c2c(nc3c(C(=O)NC4CCCC(C)C4C)cnn13)CCCC2 (centres undefined)	U2OS ROS induce 90 (no result: PD-1 reversal, NOMO-1 viab)
Cc1ccc(/C=C2/Sc3ccc(C(=O)N4CCN(c5ccccc5F)CC4)cc3NC2=O)cc1	none (no result: PD-1 reversal, NOMO-1 viab)
C[C@H](CO)N1C[C@H](C)[C@H](CN(C)C(=O)Nc2cccc3ccccc23)Oc2ccc(NC(=O)Nc3ccc(C(F)(F)F)cc3)cc2C1=O	NOMO-1 viab 114
COC(=O)c1ccc(NC(=O)CCC(=O)c2ccc(Br)cc2)cc1	none (no result: PD-1 reversal, U2OS ROS induce)
Cc1ccc(S(=O)(=O)Nc2ccc3c(c2)CC(=O)N([C@@H](C)CO)C[C@@H](C)[C@@H](CN(C)Cc2ccc(Cl)c(Cl)c2)O3)cc1	NOMO-1 viab 83
CCOc1ccc(S(=O)(=O)N(CC(=O)NCc2ccccc2)c2ccccc2)cc1	none (no result: PD-1 reversal, NOMO-1 viab)
Clc1ccc2c(c1)c(-c1ccccc1)nc1nncn12	none (no result: PD-1 reversal, NOMO-1 viab)
COC(=O)CNC(=O)c1cc(-c2ccc(F)cc2)nc2ccccc12	none (no result: PD-1 reversal, NOMO-1 viab)
CC1=CC(=O)C2C(C)(C)CCC[C@]2(C)[C@@]1(O)CCc1ccoc1 (some centres undefined)	NOMO-1 viab 96 (no result: PD-1 reversal)
C[C@H](CO)N1C[C@H](C)[C@H](CN(C)Cc2ccc(Cl)c(Cl)c2)Oc2ccc(NC(=O)CCC(F)(F)F)cc2C1=O	none
C[C@@H]1CN([C@H](C)CO)C(=O)Cc2cc(N(C)C)ccc2O[C@H]1CN(C)Cc1ccc(Oc2ccccc2)cc1	NOMO-1 viab 110
CCCCC1=NN(C(=O)c2ccccc2)C(O)(C(F)(F)F)C1 (centres undefined)	none (no result: PD-1 reversal, NOMO-1 viab)
Cc1nc2ccc(NC(=O)N3CC4(C)CC3CC(C)(C)C4)cc2nc1C (centres undefined)	none (no result: PD-1 reversal, NOMO-1 viab)
C[C@@H]1CN([C@H](C)CO)C(=O)Cc2cc(NC(=O)Cc3ccccc3)ccc2O[C@H]1CN(C)Cc1ccc2c(c1)OCO2	none
C[C@@H]1CN([C@H](C)CO)C(=O)c2cc(NC(=O)Cc3cn(C)c4ccccc34)ccc2O[C@H]1CN(C)C(=O)Nc1cccc2ccccc12	none
C[C@H]1CN([C@@H](C)CO)C(=O)c2cc(N(C)C)ccc2O[C@@H]1CN(C)Cc1ccc(-c2ccccc2)cc1	U2OS ROS induce 206

High-throughput results from PubChem BioAssay.
